In PubChem BioAssay (NCATS) one finds Potency data, which are given here for 35 compounds.

Test [1] can be described thus: Primary qHTS for inhibitors of SARS-S pseudo-typed particle cell entry (AID 1479145). Further: nearly all actives have a fitted effect of over 45% in size. Further: potency means the concentration at half of the fitted maximal effect. To be noted: SARS-S pseudotyped particle cell entry, luciferase reporter; series mostly up to 57.1 µM.
The nature of test [2]: Primary qHTS for Huh7 cytotoxicity: counterscreen for inhibitors of MERS-S pseudotyped particle cell entry (AID 1479147). The following applies: cell viability read-out; series mostly up to 57.1 µM.
Test [3] can be described thus: Primary qHTS for inhibitors of MERS-S pseudo-typed particle cell entry (AID 1479149). Further: nearly all actives have a fitted effect of over 60% in size. Further: potency means the concentration at half of the fitted maximal effect. To be noted: MERS-S pseudotyped particle entry, luciferase; series mostly up to 57.1 µM. (qHTS replaces the single test concentration by a dilution series.)
Test [4] can be described thus: Primary qHTS for Vero E6 cytotoxicity: counterscreen for inhibitors of SARS-S pseudo-typed particle cell entry (AID 1479150). The following applies: cell viability; series mostly up to 57.1 µM.

Records with an inconclusive call do not appear. Unmarked numbers belong to inactive results. Activity calls are given as the source filed them. The call rests on the fitted dose curve.

As to `CCc1c2c(nc3ccc(OC(=O)N4CCC(N5CCCCC5)CC4)cc13)-c1cc3c(c(=O)n1C2)COC(=O)[C@]3(O)CC`, the Potency entry in test [1], in test [2] and in test [4] was “inactive” each time. Also, in test [3], the Potency was 10 µM (active).
Consider `Cc1ccc(C)c(OCCCC(C)(C)C(=O)O)c1`, for which the Potency entry in test [1], in test [2], in test [3] and in test [4] was “inactive” in each case.
In the case of `CC12CC3CC(C)(C1)CC(N)(C3)C2`, the Potency entry in test [1], in test [2], in test [3] and in test [4] was “inactive” each time.
For the compound `CC(COc1ccccc1)N(CCCl)Cc1ccccc1` (stereo not given), the Potency entry in test [1], in test [2], in test [3] and in test [4] was “inactive” throughout.
In the case of `NC(=O)C(c1ccccc1)(c1ccccc1)[C@@H]1CCN(CCc2ccc3c(c2)CCO3)C1`, the Potency entry in test [1], in test [2], in test [3] and in test [4] was “inactive” in each case.
Take `CCCCCOC(=O)Nc1nc(=O)n([C@@H]2O[C@H](C)[C@@H](O)[C@H]2O)cc1F`: the Potency result in test [1], in test [2], in test [3] and in test [4] was “inactive” throughout.
`CO[C@H]1C=CO[C@@]2(C)Oc3c(C)c(O)c4c(O)c(c(/C=N/N5CCN(C)CC5)c(O)c4c3C2=O)NC(=O)/C(C)=C\C=C[C@H](C)[C@H](O)[C@@H](C)[C@@H](O)[C@@H](C)[C@H](OC(C)=O)[C@@H]1C`: the Potency result in test [1], in test [2], in test [3] and in test [4] was “inactive” each time.
For the compound `CC1(C)S[C@@H]2[C@H](NC(=O)C(C(=O)O)c3ccccc3)C(=O)N2[C@H]1C(=O)O` (stereo not given in full), the Potency result in test [1], in test [2], in test [3] and in test [4] was “inactive” in each case.
As to `CC(C)c1nc(CN(C)C(=O)N[C@H](C(=O)N[C@@H](Cc2ccccc2)C[C@H](O)[C@H](Cc2ccccc2)NC(=O)OCc2cncs2)C(C)C)cs1`, the Potency entry in test [1], in test [2], in test [3] and in test [4] was “inactive” each time.
`NS(=O)(=O)Cc1noc2ccccc12`: the Potency result in test [1], in test [2], in test [3] and in test [4] was “inactive” in each case.
On to `CCN(C)C(=O)Oc1cccc([C@H](C)N(C)C)c1`, for which the Potency entry in test [1], in test [2], in test [3] and in test [4] was “inactive” throughout.
Consider `O=c1[nH]cnc2c1ncn2[C@H]1CC[C@@H](CO)O1`, for which the Potency result in test [1], in test [2], in test [3] and in test [4] was “inactive” each time.
In the case of `CCCCOCCOCCOCc1cc2c(cc1CCC)OCO2`, the Potency entry in test [1], in test [2], in test [3] and in test [4] was “inactive” in each case.
For `CCn1cc(C(=O)O)c(=O)c2cc(F)c(N3CCNCC3)cc21`, the Potency result in test [1], in test [2], in test [3] and in test [4] was “inactive” in each case.
Take `O=C(O)CCCc1ccccc1`: the Potency entry in test [1], in test [2], in test [3] and in test [4] was “inactive” throughout.
`C1N2CN3CN1CN(C2)C3`: the Potency result in test [1], in test [2], in test [3] and in test [4] was “inactive” throughout.
Take `CN1C(CCl)Nc2cc(Cl)c(S(N)(=O)=O)cc2S1(=O)=O` (stereo not given): the Potency result in test [1], in test [2], in test [3] and in test [4] was “inactive” throughout.
Consider `Nc1cccc2c1CN(C1CCC(=O)NC1=O)C2=O` (stereo not given), for which the Potency entry in test [1], in test [2], in test [3] and in test [4] was “inactive” throughout.
For the compound `C[C@H]1[C@H](NC(=O)/C(=N/OC(C)(C)C(=O)O)c2csc(N)n2)C(=O)N1S(=O)(=O)O` (stereo in doubt), the Potency entry in test [1], in test [2], in test [3] and in test [4] was “inactive” in each case.
On to `CN(C)CCCN1c2ccccc2CCc2ccc(Cl)cc21`, for which the values for the Potency in test [1] and in test [3] were 28.2 µM (active) and 11.2 µM (active), respectively. Also, the Potency result in test [2] and in test [4] was “inactive” throughout.
Take `CC[N+](C)(C)c1cccc(O)c1`: the Potency result in test [1], in test [2], in test [3] and in test [4] was “inactive” in each case.
As to `Cc1ccccc1N1C(=O)c2cc(S(N)(=O)=O)c(Cl)cc2NC1C` (stereo not given), the Potency entry in test [1], in test [2], in test [3] and in test [4] was “inactive” throughout.
As for `O=C(NCCN1CCOCC1)c1ccc(Cl)cc1`, the Potency entry in test [1], in test [2], in test [3] and in test [4] was “inactive” in each case.
With `C[n+]1ccccc1/C=N/O`, the Potency result in test [1], in test [2], in test [3] and in test [4] was “inactive” in each case.
Consider `CC[C@@H](CO)NCCN[C@@H](CC)CO`, for which the Potency result in test [1], in test [2], in test [3] and in test [4] was “inactive” throughout.
Regarding `NC(=O)NO`, the Potency entry in test [1], in test [2], in test [3] and in test [4] was “inactive” in each case.
Regarding `Cc1cc(C)cc(OCC2CNC(=O)O2)c1` (stereo not given), the Potency entry in test [1], in test [2], in test [3] and in test [4] was “inactive” throughout.
Take `CC[C@]1(O)C[C@@H]2CN(CCc3c([nH]c4ccccc34)[C@@](C(=O)OC)(c3cc4c(cc3OC)N(C)[C@H]3[C@@](O)(C(=O)OC)[C@H](OC(C)=O)[C@]5(CC)C=CCN6CC[C@]43[C@@H]65)C2)C1`: the Potency entry in test [1], in test [2], in test [3] and in test [4] was “inactive” in each case.
For the compound `C[N+]1(C)CCC(OC(=O)C(O)(c2ccccc2)C2CCCC2)C1` (stereo not given), the Potency result in test [1], in test [2], in test [3] and in test [4] was “inactive” each time.
In the case of `CC/C=C(\C(=O)N[C@@H]1C(=O)N2C(C(=O)OCOC(=O)C(C)(C)C)=C(COC(N)=O)CS[C@H]12)c1csc(N)n1`, the Potency entry in test [1], in test [2], in test [3] and in test [4] was “inactive” throughout.
`CC(=O)Oc1cc2c(s1)CCN(C(C(=O)C1CC1)c1ccccc1F)C2` (stereo not given): the Potency entry in test [1], in test [2], in test [3] and in test [4] was “inactive” in each case.
As for `CS(=O)(=O)OCCCCOS(C)(=O)=O`, the Potency result in test [1], in test [2], in test [3] and in test [4] was “inactive” in each case.
Turning to `C=C(CC)C(=O)c1ccc(OCC(=O)O)c(Cl)c1Cl`, the Potency entry in test [1], in test [2], in test [3] and in test [4] was “inactive” each time.
On to `NC[C@H](O)c1ccc(O)c(O)c1`, for which the Potency result in test [1], in test [2], in test [3] and in test [4] was “inactive” each time.
For the compound `CN(C)[C@@H]1C(=O)C(C(N)=O)=C(O)[C@@]2(O)C(=O)C3=C(O)c4c(O)ccc(Cl)c4[C@@H](O)[C@H]3C[C@@H]12`, the Potency result in test [1], in test [2], in test [3] and in test [4] was “inactive” in each case.
